Measurements from PubChem BioAssay.
Activity calls are given as the source filed them. Unless noted, the rule behind the calls is not given here.

Legend:
[1] = HepG2 liver cancer cell viability effects, profiling panel, resazurin fluorescence, 24 h, PK04 Diversity Set (AID 1172); conditions: higher = more signal
[2] = basal S. cerevisiae growth modulation, no modifier, primary screen, OD600, strain BY4716, 24 h, basal condition (AID 1173); conditions: OD600, 24 h, higher = more signal, called active from +8 up or from −8 down
[3] = MM1S myeloma cell viability, profiling panel, resazurin fluorescence, basal, 24 h, PK04 Diversity Set (AID 1174); conditions: higher = more signal, called active from +8 up or from −8 down;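 note: MM1S multiple myeloma cell line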
[4] = molecular target: Dihydroorotate dehydrogenase (quinone), mitochondrial (Plasmodium falciparum (isolate 3D7)) (UniProt Q08210); assay: PfDHODH enzyme inhibitors, primary screen, biochemical, C-terminal His tag, absorbance 600 nm (AID 1175); conditions: DCIP absorbance 600 nm, higher = more signal, called active from +8 up or from −8 down;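 note: recombinant parasite enzyme with a five histidine tag at its C terminus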
Dihydroorotate dehydrogenase (quinone), mitochondrial (Plasmodium falciparum (isolate 3D7)), sequence (Q08210 whole entry, looked up): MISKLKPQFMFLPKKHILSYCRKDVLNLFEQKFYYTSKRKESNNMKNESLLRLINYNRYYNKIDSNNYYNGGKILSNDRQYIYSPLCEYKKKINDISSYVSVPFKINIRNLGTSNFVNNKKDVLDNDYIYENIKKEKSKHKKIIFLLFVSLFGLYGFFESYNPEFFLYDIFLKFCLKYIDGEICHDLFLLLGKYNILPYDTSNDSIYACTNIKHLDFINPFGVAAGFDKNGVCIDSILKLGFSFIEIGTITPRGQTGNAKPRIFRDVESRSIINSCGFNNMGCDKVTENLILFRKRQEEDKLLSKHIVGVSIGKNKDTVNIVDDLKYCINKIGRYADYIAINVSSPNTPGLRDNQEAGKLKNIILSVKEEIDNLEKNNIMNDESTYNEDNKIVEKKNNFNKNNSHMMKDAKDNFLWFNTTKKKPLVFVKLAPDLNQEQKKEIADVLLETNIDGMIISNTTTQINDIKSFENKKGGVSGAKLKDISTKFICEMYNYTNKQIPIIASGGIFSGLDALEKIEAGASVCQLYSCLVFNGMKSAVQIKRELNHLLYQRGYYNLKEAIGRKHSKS

[5] = P. aeruginosa biofilm formation inhibitors, primary screen, strain PAO1, LB-PBS medium, absorbance 600 nm (AID 1176); conditions: P. aeruginosa PAO1 growth/biofilm, A600, 12 h; higher = more signal
[6] = S. cerevisiae RM11-1a growth modifiers, primary screen, strain RM11-1a, OD600, basal, 24 h (AID 1177); conditions: OD600, 24 h, higher = more signal, called active from +8 up or from −8 down;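 note: cultures grown under basal conditions with no added stressor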
[7] = E. coli acrAB mutant growth effects, primary screen, E. coli filamentation inducers, strain DRC39, OD650, 24 h (AID 1178); conditions: higher = more signal, called active from +8 up or from −8 down;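 note: growth measured as culture turbidity by optical density at 650 nm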
[8] = E. coli acrAB mutant growth effects, primary screen, E. coli filamentation inducers, strain DRC39, OD650, 48 h (AID 1179);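 note: screen aims at cell division blockers that make cells filament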; conditions: E. coli DRC39 delta-acrAB growth, higher = more signal, called active from +8 up or from −8 down
[9] = RPMI8226 myeloma cell viability, profiling panel, resazurin fluorescence, basal, 24 h, PK04 Diversity Set (AID 1180); conditions: higher = more signal;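 note: RPMI8826 multiple myeloma cell line at 5000 cells per well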
[10] = molecular target: E3 ubiquitin-protein ligase XIAP (Homo sapiens) (UniProt P98170); assay: XIAP binders, primary screen, biophysical, small-molecule microarray, fluorescence 635 nm (AID 1181); conditions: small-molecule microarray binding, higher = more signal;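 note: score merges 667 nm emission and signal to noise over triplicate slides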
E3 ubiquitin-protein ligase XIAP (Homo sapiens), sequence (P98170 whole entry, looked up): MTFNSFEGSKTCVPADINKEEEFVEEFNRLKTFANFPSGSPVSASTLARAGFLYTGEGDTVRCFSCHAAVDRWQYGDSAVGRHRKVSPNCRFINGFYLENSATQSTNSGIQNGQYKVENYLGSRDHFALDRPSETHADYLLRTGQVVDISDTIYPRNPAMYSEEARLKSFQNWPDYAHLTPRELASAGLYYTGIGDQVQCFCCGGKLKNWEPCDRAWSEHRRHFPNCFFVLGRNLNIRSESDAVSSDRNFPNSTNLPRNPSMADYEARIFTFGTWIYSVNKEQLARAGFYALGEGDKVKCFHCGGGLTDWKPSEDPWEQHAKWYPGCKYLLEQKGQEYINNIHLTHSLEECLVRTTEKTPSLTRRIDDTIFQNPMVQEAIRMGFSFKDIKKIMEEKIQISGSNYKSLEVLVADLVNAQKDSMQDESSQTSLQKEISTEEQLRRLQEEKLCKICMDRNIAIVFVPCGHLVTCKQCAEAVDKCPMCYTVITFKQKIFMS

[11] = test system: XIP peptide (Xip251-270) binding; assay: small-molecule binders of XIP peptide, primary screen, biochemical, small-molecule microarray, fluorescence 635/667 nm, 0.1 µg/mL protein (AID 1182); conditions: fluorescent protein binding, 635 nm, higher = more signal, called active from +8 up or from −8 down
XIP peptide (Xip251-270) = assay: small-molecule binders of XIP peptide, primary screen, biochemical, small-molecule microarray, fluorescence 635/667 nm, 0.5 µg/mL protein (AID 1183); conditions: small-molecule microarray binding, fluorescence 635 nm; higher = more signal
[12] = Plasmodium falciparum growth inhibition, primary screen, strain 3D7, DAPI fluorescence, 100 nL (AID 1184);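 note: parasites grown inside human red blood cells in medium with human serum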; conditions: P. falciparum 3D7 growth, 3 d, higher = more signal
[13] = molecular target: Homeobox protein Hox-A13 (Mus musculus) (UniProt Q62424); assay: inhibitors of HoxA13-DNA binding, primary screen, biochemical, fluorescence polarization, labeled oligonucleotide (AID 1185); conditions: 15 min, higher = more signal, called active from +8 up or from −8 down
Homeobox protein Hox-A13 (Mus musculus), sequence (Q62424 whole entry, looked up): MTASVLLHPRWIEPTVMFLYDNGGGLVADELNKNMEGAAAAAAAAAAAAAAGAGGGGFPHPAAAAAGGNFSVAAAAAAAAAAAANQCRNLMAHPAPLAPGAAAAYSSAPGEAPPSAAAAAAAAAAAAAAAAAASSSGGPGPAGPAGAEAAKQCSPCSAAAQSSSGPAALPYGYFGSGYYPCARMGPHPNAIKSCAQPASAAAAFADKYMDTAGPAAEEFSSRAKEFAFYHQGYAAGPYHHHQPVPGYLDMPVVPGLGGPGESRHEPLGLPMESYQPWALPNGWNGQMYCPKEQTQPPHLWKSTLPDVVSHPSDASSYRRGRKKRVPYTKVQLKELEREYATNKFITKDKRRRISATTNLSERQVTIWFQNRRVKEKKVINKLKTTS

[14] = inhibitors of hydroxyurea-induced Chk1 phosphorylation, primary screen, imaging, HeLa, phospho-Chk1 antibody, percent positive cells (AID 1186); conditions: hydroxyurea-induced phospho-Chk1 immunofluorescence imaging, higher = more signal
[15] = inhibitors of hydroxyurea-induced Chk1 phosphorylation, primary screen, imaging, HeLa, phospho-Chk1 nuclear intensity (AID 1187); conditions: hydroxyurea-induced phospho-Chk1 immunofluorescence imaging, higher = more signal

Compound	z-score [1]	z-score [2]	z-score [3]	composite z-score [4]	z-score [5]	z-score [6]	z-score [7]	z-score [8]	z-score [9]	composite z-score [10]	composite z-score [11]	composite z-score (XIP peptide (Xip251-270))	z-score [12]	z-score [13]	z-score [14]	z-score [15]
CCOc1ccc(N2C(=O)/C(=C/C=C/c3ccccc3OC)S(=O)(=O)C2c2cccc([N+](=O)[O-])c2)cc1 (stereo not drawn)	1.28	-1.52 (inactive)	-2.33 (inactive)	-1.74 (inactive)	1.07 (inactive)	-1.44 (inactive)	0.777 (inactive)	0.765 (inactive)	-0.548	0.0264	-0.735 (inactive)	-0.299	0.418	1.37 (inactive)	-0.322 (inactive)	-0.16 (inactive)
N#Cc1ccc(NN2C(C(O)c3cccc4ccccc34)C=CC3C(=O)N(c4ccccc4)C(=O)C32)cc1 (stereo not drawn)	-0.707	0.185 (inactive)	-0.605 (inactive)	0.199 (inactive)	0.487 (inactive)	0.806 (inactive)	-0.586 (inactive)	0.434 (inactive)	-0.28	0.0791	0.366 (inactive)	0.684	-0.0446	1.05 (inactive)	-0.145 (inactive)	0.137 (inactive)
C=CCNC(=O)[C@H]1[C@@H]2C(=O)O[C@@H](c3ccccc3)[C@@H](c3ccccc3)N2[C@@H](c2ccc(O)cc2)[C@]12C(=O)N(C(=O)OCCOC)c1ccc(C#CC3=CCCCC3)cc12	0.467	0.107 (inactive)	-0.61 (inactive)	-0.629 (inactive)	0.858 (inactive)	1.01 (inactive)	-0.925 (inactive)	-0.723 (inactive)	-0.205	0.22	0.514 (inactive)	0.834	-0.919	-0.216 (inactive)	-0.411 (inactive)	-0.376 (inactive)
COC(=O)[C@]1(CO)N=C(c2ccc(OCCCO)cc2)O[C@@H]1c1ccccc1N=[N+]=[N-]	-0.318	-0.114 (inactive)	-0.198 (inactive)	0.482 (inactive)	0.205 (inactive)	-0.709 (inactive)	-0.131 (inactive)	0.57 (inactive)	-0.459	0.964	0.816 (inactive)	0.812	-0.313	-6.14 (inactive)	0.0389 (inactive)	0.0674 (inactive)
CCCC[C@H]1OB(O)C[C@H]2C1=C(C)C[C@H]1C(=O)N(C)C(=O)[C@H]12	-0.539	-2.09 (inactive)	-0.596 (inactive)	-0.829 (inactive)	0.4 (inactive)	-0.776 (inactive)	0.506 (inactive)	0.499 (inactive)	-0.466	-0.256	0.756 (inactive)	0.608	2.46	-9.92 (active)	0.327 (inactive)	0.547 (inactive)
CCOC(=O)C[C@H]1[C@H](OC(=O)c2ccc(C(=O)c3ccccc3)cc2)[C@@H](NC(=O)c2ccc(-c3ccccc3)cc2)c2cc(OCCCO)ccc2N1C(=O)c1ccc2ccccc2n1	0.206	-1.1 (inactive)	0.38 (inactive)	-1.69 (inactive)	-0.0998 (inactive)	-0.0276 (inactive)	0.254 (inactive)	1.23 (inactive)	0.909	0.119	1.25 (inactive)	0.388	-1.04	-0.834 (inactive)	-0.916 (inactive)	-0.596 (inactive)
COCCCNC(=O)[C@@]1(Sc2ccc(C)cc2)CC(=O)N(Cc2ccccc2)[C@@H]1c1ccc(CO)cc1I	0.121	-3.62 (inactive)	-2.46 (inactive)	-0.666 (inactive)	-0.549 (inactive)	-1.02 (inactive)	0.283 (inactive)	0.264 (inactive)	-1.78	0.106	-0.453 (inactive)	0.423	-0.0893	-2.08 (inactive)	0.442 (inactive)	1.03 (inactive)
CC(C)NC(=O)[C@@]1(c2ccc([N+](=O)[O-])cc2)CC(=O)N(CC23CC4CC(CC(C4)C2)C3)[C@@H]1c1ccc(CO)cc1I	-3.37	-0.722 (inactive)	-4.2 (inactive)	-0.304 (inactive)	0.761 (inactive)	0.835 (inactive)	-0.398 (inactive)	-0.226 (inactive)	-4.86	0.0178	0.805 (inactive)	0.704	-0.705	-3.26 (inactive)	-0.122 (inactive)	1.16 (inactive)
